Experimental data as given in PubChem BioAssay (Tox21).
Values joined by “and” are separate entries in the source; they are usually repeats but may differ in a detail not shown here. Identical values can stand only once. Inconclusive results are not listed. A structure can be active in one record and inactive in another. Active and inactive are the calls of the source. Unless noted, calls come from the whole dose curve; as a rule, active = well fitted curve in the direction sought with a large enough effect in the repeat runs; inconclusive = weak or mixed curves; inactive = no such curve, though single readings can be large; an effect the other way counts as inactive or inconclusive.

Key:
[1] = qHTS assay to identify small molecule antagonists of the glucocorticoid receptor (GR) signaling pathway - cell viability counter screen (AID 720693); note: nearly all actives have a fitted effect of over 55% in size; note: potency is the fitted concentration of half-maximal effect
[2] = qHTS assay for identifying genotoxic compounds that show differential cytotoxicity against isogenic chicken DT40 cell lines with known DNA damage response pathways - wild type cell line (AID 743012); note: nearly all actives have a fitted effect of over 60% in size; note: potency is the fitted concentration of half-maximal effect
Procedure, shortened: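 Viability by ATP luminescence (CellTiter-Glo, 30 min RT) after 40 h compound treatment at 37 C/5% CO2, using 300 parental DNA repair-proficient DT40 cells per well.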

[3] = qHTS assay for identifying genotoxic compounds that show differential cytotoxicity against isogenic chicken DT40 cell lines with known DNA damage response pathways - Rev3 mutant cell line (AID 743014); note: nearly all actives have a fitted effect of over 55% in size; note: potency is the fitted concentration of half-maximal effect
[4] = qHTS assay for identifying genotoxic compounds that show differential cytotoxicity against isogenic chicken DT40 cell lines with known DNA damage response pathways - Rad54/Ku70 mutant cell line (AID 743015); note: nearly all actives have a fitted effect of over 60% in size; note: potency is the fitted concentration of half-maximal effect
[5] = qHTS assay to identify small molecule antagonists of the androgen receptor (AR) signaling pathway - cell viability counter screen (AID 743033; note: nearly all actives have a fitted effect of over 45% in size)
[6] = qHTS assay to identify small molecule antagonists of the androgen receptor (AR) signaling pathway using the MDA cell line - cell viability counter screen (AID 743041; note: nearly all actives have a fitted effect of over 45% in size; note: potency is the fitted concentration of half-maximal effect)
Procedure, shortened: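 In this qHTS counter assay, fluorescence intensity after CellTiter-Fluor addition indicated viability of MDA-kb2 AR-luc cells given compounds and R1881 for 16 h at 37C.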

[7] = target: Androgen receptor (Homo sapiens) (UniProt P10275); experiment: qHTS assay to identify small molecule agonists of the androgen receptor (AR) signaling pathway using the MDA cell line (AID 743040; note: nearly all actives have a fitted effect of over 20% in size)
Procedure, shortened: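 Cell-based luciferase reporter: MDA-kb2, MMTV promoter (AR + GR response elements). 16 h compound exposure at 37C; ONE-Glo, 30 min RT, luminescence.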

[8] = target: Androgen receptor (Homo sapiens) (UniProt P10275); experiment: qHTS assay to identify small molecule antagonists of the androgen receptor (AR) signaling pathway (AID 743035; active = well fitted inhibition curve with a large enough effect in the signal ratio in the repeat runs, not every such curve was filed as active; the % refers to the signal ratio; note: potency is the fitted concentration of half-maximal effect)
Procedure, shortened: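 Antagonist mode: AR-bla HEK293 cells co-treated with test compounds and agonist R1881 for 16 h at 37C, 5% CO2. Beta-lactamase activity read as FRET fluorescence after 2 h room-temperature substrate loading.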

[9] = target: Androgen receptor (Homo sapiens) (UniProt P10275); experiment: qHTS assay to identify small molecule antagonists of the androgen receptor (AR) signaling pathway using the MDA cell line (AID 743042; note: nearly all actives have a fitted effect of over 55% in size; note: potency is the fitted concentration of half-maximal effect)
Procedure, shortened: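 MDA-kb2 cells (human breast carcinoma, stably carrying an MMTV-luciferase reporter responsive to AR and GR) were plated at 3,000 cells/well and preincubated 5 hr at 37C, then given compound plus R1881 agonist for 16 h. ONE-Glo luminescence was read.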

[10] = target: Androgen receptor (Homo sapiens) (UniProt P10275); experiment: qHTS assay to identify small molecule agonists of the androgen receptor (AR) signaling pathway (AID 743036; active = well fitted activation curve with a large enough effect in the signal ratio in the repeat runs, with a control signal flat, not every such curve was filed as active; the % refers to the signal ratio)
Procedure, shortened: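 Beta-lactamase under UAS control, stably integrated in HEK293 GripTite cells, reports receptor activation. After 16 h compound treatment, cells received FRET substrate for 2 h at room temperature before fluorescence reading.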
% is set by controls: 0 for no effect and ±100 for the full control effect.

Chain of Androgen receptor (Homo sapiens) (P10275 whole entry, looked up): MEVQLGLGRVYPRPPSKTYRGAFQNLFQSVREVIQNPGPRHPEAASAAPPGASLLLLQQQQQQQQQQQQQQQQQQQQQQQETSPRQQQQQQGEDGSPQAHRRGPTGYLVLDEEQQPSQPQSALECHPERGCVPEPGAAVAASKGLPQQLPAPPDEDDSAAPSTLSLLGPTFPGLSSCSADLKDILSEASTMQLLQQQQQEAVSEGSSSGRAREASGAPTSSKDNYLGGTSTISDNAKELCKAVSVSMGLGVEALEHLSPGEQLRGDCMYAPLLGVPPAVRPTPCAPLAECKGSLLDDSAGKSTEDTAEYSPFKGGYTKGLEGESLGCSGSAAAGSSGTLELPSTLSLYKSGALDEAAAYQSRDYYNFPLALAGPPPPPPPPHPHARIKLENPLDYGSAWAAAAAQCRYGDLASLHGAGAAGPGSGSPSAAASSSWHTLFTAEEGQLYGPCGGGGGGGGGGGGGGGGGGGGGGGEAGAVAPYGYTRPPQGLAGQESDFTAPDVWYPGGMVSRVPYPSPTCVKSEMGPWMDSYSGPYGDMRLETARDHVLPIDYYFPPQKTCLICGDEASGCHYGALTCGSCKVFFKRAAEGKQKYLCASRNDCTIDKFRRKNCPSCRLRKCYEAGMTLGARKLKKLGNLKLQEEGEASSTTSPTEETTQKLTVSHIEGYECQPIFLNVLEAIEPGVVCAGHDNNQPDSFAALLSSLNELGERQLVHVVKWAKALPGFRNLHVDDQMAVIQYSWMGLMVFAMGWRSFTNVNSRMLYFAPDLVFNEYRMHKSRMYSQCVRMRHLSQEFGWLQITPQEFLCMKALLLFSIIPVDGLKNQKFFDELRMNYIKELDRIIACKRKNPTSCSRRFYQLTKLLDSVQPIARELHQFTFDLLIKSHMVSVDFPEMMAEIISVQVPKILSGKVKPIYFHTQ

[Cl-].[Cl-].[Sn+2]
inactive: Potency [1] | Potency [2] | Potency [3] | Potency [4] | Potency [5] | Potency [6]

O=[N+]([O-])[O-].[Tl+]
active: Potency [2] 1.55 µM | Potency [3] 1.09 µM | Potency [4] 1.09 µM
inactive: Potency [1] | Potency [6]

Nc1nc(N)c(N)c(N)n1
inactive: Potency [1] | Potency [2] | Potency [3] | Potency [4] | Potency [5] | Potency [6]

Cc1ccn2nc(S(=O)(=O)Nc3c(F)cccc3F)nc2n1
inactive: Potency [1] | Potency [2] | Potency [3] | Potency [4] | Potency [5] | Potency [6]

N#CCCl
inactive: Potency [1] | Potency [2] | Potency [3] | Potency [4] | Potency [5] | Potency [6]

CC(Cc1ccc(O)cc1)NCC(O)c1cc(O)cc(O)c1 (stereo not given)
inactive: Potency [1] | Potency [2] | Potency [3] | Potency [4] | Potency [5] | Potency [6]

NC(=O)C(Cl)Cl
inactive: Potency [1] | Potency [2] | Potency [3] | Potency [4] | Potency [5] | Potency [6]

CCN(CC)C(=O)N[C@@H]1C=C2c3cccc4[nH]cc(c34)C[C@@H]2N(C)C1
active: Potency [2] 7.5 µM | Potency [3] 26.6 µM | Potency [4] 16.8 µM
inactive: Potency [1] | Potency [5] | Potency [6]

CC(=O)[O-].CC(=O)[O-].O.O.[Zn+2]
inactive: Potency [1] | Potency [2] | Potency [3] | Potency [4] | Potency [5] | Potency [6]

c1cc[n+]2c(c1)-c1cccc[n+]1CC2
active: Potency [2] 3.35 µM | Potency [3] 3.35 µM | Potency [4] 2.37 µM
inactive: Potency [1] | Potency [6]

CC[C@]1(O)CC[C@H]2[C@@H]3CCC4=CCCC[C@@H]4[C@H]3CC[C@@]21C
active: Potency [1] 3.01 µM | Potency [2] 8.41 µM | Potency [3] 9.44 µM | Potency [4] 13.3 µM
inactive: Potency [5] | Potency [6]

CCO/N=C(\CC)C1=C(O)CC(c2c(C)cc(C)cc2C)CC1=O (stereo not given)
inactive: Potency [1] | outcome [7] | Potency [6]
active: Potency [2] 48.5 µM | Potency [3] 51.4 µM | Potency [4] 62.5 µM

CCN(CC)C(=S)S
inactive: Potency [1]
active: Potency [2] 2.66 µM and 5.42 µM and 433 nM | Potency [4] 5.31 µM and 5.42 µM and 486 nM

CCNc1nc(NC(C)C(C)C)nc(SC)n1 (stereo not given)
inactive: Potency [1] | Potency [5] | Potency [6]
active: Potency [2] 38.6 µM | Potency [3] 34.4 µM | Potency [4] 61.1 µM

Clc1c(Cl)c(Cl)c(Cl)c(Cl)c1Cl
inactive: viability change, negative = cytotoxic [1] -7.19% [at 7.04 µM] | activity change, negative = cytotoxicity [2] 20.8% [at 8.52 µM] | activity, negative = cytotoxicity [3] 6.09% [at 8.53 µM] | activity change, negative = cytotoxicity [4] -2.7% [at 8.55 µM] | activity change, negative = cytotoxicity [5] 3.9% [at 7.04 µM] | viability change, negative = cytotoxic [6] -2.06% [at 8.47 µM]

O=C(NC(=O)c1ccccc1Cl)Nc1ccc(OC(F)(F)F)cc1
inactive: Potency [1] | Potency [2] | Potency [4] | Potency [5] | Potency [8] | outcome [7] | Potency [6] | Potency [9]

CNN
inactive: Potency [1] | Potency [2] | Potency [3] | Potency [4] | Potency [5] | Potency [6]

COP(=S)(NC(C)C)Oc1ccc(C)cc1[N+](=O)[O-] (stereo not given)
active: Potency [2] 54.5 µM | Potency [4] 61.1 µM
inactive: Potency [1] | Potency [5]

CCCCn1cc[n+](C)c1.[Cl][Fe-]([Cl])([Cl])[Cl]
inactive: Potency [1] | Potency [2] | Potency [3] | Potency [5] | Potency [6]

Brc1ccc(Oc2ccc(Br)cc2Br)c(Br)c1
inactive: Potency [1] | Potency [2] | Potency [3] | Potency [4] | Potency [5] | Potency [6]

CCOP(=S)(OCC)SC(CCl)N1C(=O)c2ccccc2C1=O (stereo not given)
active: Potency [2] 48.6 µM | Potency [3] 43.3 µM | Potency [4] 61.1 µM | Potency [9] 61.1 µM
inactive: Potency [1] | outcome [10] | outcome [7] | Potency [6]

CC(=O)[O-].CC(=O)[O-].O.O.O.[Pb+2]
inactive: Potency [1] | Potency [2] | Potency [3] | Potency [5]

Clc1ccc(C2(Cn3cncn3)OCCO2)c(Cl)c1
active: Potency [2] 61.1 µM | Potency [3] 30.6 µM
inactive and 61.1 µM (active): Potency [4]
inactive: Potency [1] | Potency [5] | Potency [6]

CSC1=N[C@@](C)(c2ccccc2)C(=O)N1Nc1ccccc1
active: Potency [2] 1.54 µM | Potency [3] 1.72 µM | Potency [4] 1.54 µM | Potency [6] 48.6 µM
inactive: Potency [1]

CC(C)[C@@H](Nc1ccc(C(F)(F)F)cc1Cl)C(=O)OC(C#N)c1cccc(Oc2ccccc2)c1 (stereo not given in full)
inactive: Potency [1] | Potency [2] | Potency [3] | Potency [4] | Potency [5] | Potency [6]

O=Cc1ccccc1
inactive: Potency [1] | Potency [2] | Potency [3] | Potency [4] | Potency [5] | Potency [6]

CCC(C)Nc1c([N+](=O)[O-])cc(C(C)(C)C)cc1[N+](=O)[O-] (stereo not given)
inactive: Potency [1] | Potency [2] | Potency [3] | Potency [4] | Potency [5] | Potency [6]

[O]=[Cr][O][Cr]=[O]
inactive: Potency [1] | Potency [2] | Potency [3] | Potency [4] | Potency [5] | Potency [6]

COC(=O)c1ccccc1S(=O)(=O)NC(=O)Nc1nc(C)nc(OC)n1
inactive: Potency [1] | Potency [2] | Potency [3] | Potency [4] | Potency [5] | Potency [6]

CC(C)N(C(=O)CCl)c1ccccc1
inactive: outcome [10] | outcome [7]
active: Potency [1] 54.9 µM | Potency [2] 21.7 µM and 17.2 µM | Potency [3] 2.17 µM and 3.86 µM | Potency [4] 9.69 µM and 7.7 µM | Potency [8] 8.71 µM and 6.92 µM | Potency [9] 30.6 µM and 21.7 µM
